Assay results published in PubChem BioAssay AID1038 (National Center for Advancing Translational Sciences (NCATS), 2008).
Inconclusive results are not listed. Active and inactive are the calls of the source. The call rests on the fitted dose curve.

Assay: Normal 1 Cell Viability Secondary Assay for qHTS Assay for Epigenetic Modulators
Details: Normal 1 bronchial epithelial viability, MTS, 4 d
Text: NIH Molecular Libraries Screening Centers Network [MLSCN] NIH Chemical Genomics Center [NCGC] MLSCN Grant: 1 X01 MH079860-01 Assay Provider: Elisabeth D. Martinez, University of Texas SW Medical Center NCGC Assay Overview: This secondary assay characterizes selected actives identified in the qHTS of the Locus Derepression (LDR) assay (PubChem AID 597). The LDR assay detects the derepression of a GFP reporter that is stably integrated in a region of the genome of murine c127i mammary cells that is presumably silenced. Compounds that cause derepression of the locus to express GFP are identified by enumerating GFP positive cells using a laser-scanning microplate cytometer. Selected LDR actives were assayed for killing of Normal 1, a patient-derived normal bronchial epithelial line matched to NSCLC 1, a nonsmall cell lung carcinoma line from the same patient. The Normal 1 line assays the cytoxicity of test compounds on normal lung cells. Normal 1 cell viability was measured using Cell Titer 96 AQueous One (Promega), an assay which detects the ability of metabolically active cells to reduce a tetrazolium salt substrate (MTS), into a soluble formazan product that can be measured by colorimetry.
NCGC Assay Protocol Summary Normal 1 cells were plated in 96-well flat bottom tissue culture dishes (Corning) and grown overnight at 37 C and 5% CO2, then treated with compounds, incubated 4 days, and assayed for viability using the Cell Titer 96 AQueous One kit (Promega) according to the manufacturer's protocol. Absorbance at 490 nm and 650 nm (reference) was measured by a Spectra Max (Molecular Devices). Data were normalized to the untreated control (100% viability). Each cell line was tested in one or two independent assays, each containing 4 or 8 replicates. For further details, see R.L. Johnson, W. Huang, A. Jadhav, C.P. Austin, J. Inglese, E.D. Martinez, A Quantitative High-Throughput Screen Identifies Potential Epigenetic Modulators of Gene Expression, Analytical Biochemistry (2007), doi: 10.1016/j.ab.2007.12.028

| SMILES | Potency | outcome |
| --- | --- | --- |
| CC(C)C(=O)NC(c1ccco1)c1ccc2cccnc2c1O (configuration not stated) | 9000 nM (active) |  |
| O=Nc1ccc(O)c2ncccc12 | 3000 nM (active) |  |
| CC(C)C(=O)NC(c1ccco1)c1cc([N+](=O)[O-])c2cccnc2c1O (configuration not stated) | 800 nM (active) |  |
| CN1C(=S)SC(c2ccccc2)N(C)C1c1ccccc1 (configuration not stated) |  | inactive |
| CC(/C=C/C(=O)NO)=C\[C@@H](C)C(=O)c1ccc(N(C)C)cc1 | 200 nM (active) |  |
| O=C(CSc1cccc2cccnc12)NCc1ccccc1 |  | inactive |
| CC(C)C(=O)NC(c1ccc(N(C)C)cc1)c1ccc2cccnc2c1O (configuration not stated) | 6000 nM (active) |  |
